Drawing on article PMC7862700, “An all-to-all approach to the identification of sequence-specific readers for epigenetic DNA modifications on cytosine”, this text covers binding signal for one sequence.

What all share (test): DAPPL (digital affinity profiling via proximity ligation, sequencing); 10 mM Tris-HCl pH 7.5, 50 mM NaCl, 1 mM DTT, 4% glycerol, room temperature, 30 min; GST-TFs on glutathione beads, 16-mer random dsDNA library, 0.1% formaldehyde crosslink after washing; high values mean tight binding
The target in one experiment is T1, FEV (Homo sapiens, UniProt Q99581 1-238).
T1 sequence: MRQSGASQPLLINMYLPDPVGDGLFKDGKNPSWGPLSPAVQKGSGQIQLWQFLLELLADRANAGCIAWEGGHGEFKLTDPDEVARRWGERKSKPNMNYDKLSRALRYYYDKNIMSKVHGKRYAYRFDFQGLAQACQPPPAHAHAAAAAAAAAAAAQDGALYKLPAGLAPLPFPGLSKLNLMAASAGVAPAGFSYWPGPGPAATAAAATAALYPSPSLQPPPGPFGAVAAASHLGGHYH
To be noted: protein: recombinant; tags: N-terminal GST; dsDNA, one strand shown. The method in brief:
(§1)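 In yeast, human transcription factors were expressed with a GST fusion, then pulled down on glutathione beads and given DNA barcodes. Pooled with a tag-only sample, they were exposed to 200 nmole of a 16-mer random double-stranded DNA library (Tris/NaCl/DTT/glycerol buffer, room temperature, 30 min), washed, crosslinked with 0.1% formaldehyde, proximity-ligated using BsaI/T4 ligase for 1 h at 37 °C, PCR-amplified and read on an Illumina NextSeq500. Each hexamer's frequency of reads for a factor, divided by the matching frequency for the tag-only sample, gives the binding signal.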

Another experiment has as its target ETV5 (Homo sapiens, UniProt P41161 1-510). To be noted: protein: recombinant; tags: N-terminal GST; dsDNA, one strand shown. Put shortly:
as §1

In the next experiment the target is HSF1 (Homo sapiens, UniProt Q00613 1-529). As to conditions: protein: recombinant; tags: N-terminal GST; chain copies: 3; dsDNA, one strand shown. Put shortly: as §1
Sequence of HSF1 (Q00613 whole entry): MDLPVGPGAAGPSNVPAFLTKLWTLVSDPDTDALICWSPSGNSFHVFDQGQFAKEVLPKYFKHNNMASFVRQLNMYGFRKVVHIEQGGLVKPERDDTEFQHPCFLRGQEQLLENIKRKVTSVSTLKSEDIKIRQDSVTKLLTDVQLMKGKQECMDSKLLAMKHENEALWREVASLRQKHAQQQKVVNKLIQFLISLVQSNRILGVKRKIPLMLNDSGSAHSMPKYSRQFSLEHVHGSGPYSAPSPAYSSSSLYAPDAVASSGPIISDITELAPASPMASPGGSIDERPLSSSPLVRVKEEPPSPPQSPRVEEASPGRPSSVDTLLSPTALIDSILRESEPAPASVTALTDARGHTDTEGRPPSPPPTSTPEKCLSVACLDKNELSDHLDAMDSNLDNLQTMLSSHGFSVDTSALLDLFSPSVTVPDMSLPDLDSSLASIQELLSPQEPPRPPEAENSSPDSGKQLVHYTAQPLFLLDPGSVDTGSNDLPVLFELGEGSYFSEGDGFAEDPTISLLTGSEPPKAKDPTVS
The target in a further experiment is T2, SPIC (Homo sapiens, UniProt Q8N5J4 1-248).
T2 sequence: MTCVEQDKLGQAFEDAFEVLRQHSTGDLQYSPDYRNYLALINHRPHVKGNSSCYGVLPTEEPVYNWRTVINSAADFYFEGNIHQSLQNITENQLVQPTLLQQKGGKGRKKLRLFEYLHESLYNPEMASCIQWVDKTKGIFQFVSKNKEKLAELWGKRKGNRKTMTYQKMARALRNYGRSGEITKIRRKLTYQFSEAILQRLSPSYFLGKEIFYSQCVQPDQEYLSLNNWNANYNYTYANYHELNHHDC
To be noted: protein: recombinant; tags: N-terminal GST; dsDNA, one strand shown. Put shortly:
as §1

Another experiment deals with ELF4 (Homo sapiens, UniProt Q99607 1-663). As to conditions: protein: recombinant; tags: N-terminal GST; dsDNA, one strand shown. Put shortly: as §1
Sequence of ELF4 (Q99607 whole entry): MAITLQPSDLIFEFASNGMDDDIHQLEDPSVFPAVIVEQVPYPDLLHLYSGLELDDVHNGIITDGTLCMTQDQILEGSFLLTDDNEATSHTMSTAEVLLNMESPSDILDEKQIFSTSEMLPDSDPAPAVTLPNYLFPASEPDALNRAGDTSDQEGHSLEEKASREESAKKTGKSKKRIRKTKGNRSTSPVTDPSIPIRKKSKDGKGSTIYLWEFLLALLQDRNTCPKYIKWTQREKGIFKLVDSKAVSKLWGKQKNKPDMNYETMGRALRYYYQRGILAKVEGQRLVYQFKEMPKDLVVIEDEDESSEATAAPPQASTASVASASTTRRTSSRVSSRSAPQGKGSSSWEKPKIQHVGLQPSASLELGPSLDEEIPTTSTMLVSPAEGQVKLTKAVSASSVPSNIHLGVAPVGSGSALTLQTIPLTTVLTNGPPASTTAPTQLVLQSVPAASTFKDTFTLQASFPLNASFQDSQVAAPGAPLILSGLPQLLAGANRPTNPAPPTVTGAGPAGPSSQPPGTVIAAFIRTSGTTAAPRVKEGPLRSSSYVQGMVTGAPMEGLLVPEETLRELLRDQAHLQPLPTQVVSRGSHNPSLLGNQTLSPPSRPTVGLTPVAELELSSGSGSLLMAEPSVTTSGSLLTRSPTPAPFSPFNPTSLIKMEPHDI
For the next experiment, the target named is T3, ELK4 (Homo sapiens, UniProt P28324-2 1-405).
T3 sequence: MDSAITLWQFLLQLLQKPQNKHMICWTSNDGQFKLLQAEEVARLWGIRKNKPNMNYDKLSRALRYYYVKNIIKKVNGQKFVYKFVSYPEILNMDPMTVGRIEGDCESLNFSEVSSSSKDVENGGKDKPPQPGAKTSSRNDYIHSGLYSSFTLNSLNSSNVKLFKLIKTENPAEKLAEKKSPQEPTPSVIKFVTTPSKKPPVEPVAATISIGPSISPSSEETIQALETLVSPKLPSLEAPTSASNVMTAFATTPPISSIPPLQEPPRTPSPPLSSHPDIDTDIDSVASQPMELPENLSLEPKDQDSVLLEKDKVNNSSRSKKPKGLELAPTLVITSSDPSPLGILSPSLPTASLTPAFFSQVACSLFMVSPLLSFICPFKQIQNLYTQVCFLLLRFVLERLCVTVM
To be noted: protein: recombinant; tags: N-terminal GST; dsDNA, one strand shown. The method in brief: as §1

The target of another experiment is T4, ETV2 (Homo sapiens, UniProt O00321 1-342).
T4 sequence: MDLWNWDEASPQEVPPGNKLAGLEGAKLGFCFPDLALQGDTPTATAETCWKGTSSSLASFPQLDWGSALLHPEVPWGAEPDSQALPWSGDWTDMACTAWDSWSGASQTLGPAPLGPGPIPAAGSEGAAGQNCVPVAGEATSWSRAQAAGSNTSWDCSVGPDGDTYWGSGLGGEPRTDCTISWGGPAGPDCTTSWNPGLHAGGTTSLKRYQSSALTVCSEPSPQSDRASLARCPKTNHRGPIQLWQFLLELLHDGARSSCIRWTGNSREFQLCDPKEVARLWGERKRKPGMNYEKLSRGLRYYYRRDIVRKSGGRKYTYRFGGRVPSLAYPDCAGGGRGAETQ
As to conditions: protein: recombinant; tags: N-terminal GST; dsDNA, one strand shown. The method in brief:
as §1

The target of another experiment is T5, ELF3 (Homo sapiens, UniProt P78545 1-371).
T5 sequence: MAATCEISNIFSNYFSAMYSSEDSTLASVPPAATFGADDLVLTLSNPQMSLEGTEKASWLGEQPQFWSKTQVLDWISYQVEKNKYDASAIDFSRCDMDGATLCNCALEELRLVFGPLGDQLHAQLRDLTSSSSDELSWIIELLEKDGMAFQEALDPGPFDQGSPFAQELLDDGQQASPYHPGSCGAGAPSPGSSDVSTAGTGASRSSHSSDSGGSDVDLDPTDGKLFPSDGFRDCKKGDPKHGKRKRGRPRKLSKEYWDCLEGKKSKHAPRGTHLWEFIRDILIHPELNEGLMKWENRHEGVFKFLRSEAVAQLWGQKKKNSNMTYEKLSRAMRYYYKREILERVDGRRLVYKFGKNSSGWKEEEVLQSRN
To be noted: protein: recombinant; tags: N-terminal GST; dsDNA, one strand shown. The method in brief:
as §1

The target in another experiment is CRX (Homo sapiens, UniProt O43186 1-299). To be noted: protein: recombinant; tags: N-terminal GST; dsDNA, one strand shown. Put shortly:
as §1

In the next experiment the target is ETV1 (Homo sapiens, UniProt P50549 1-477). As to conditions: protein: recombinant; tags: N-terminal GST; dsDNA, one strand shown. The method in brief: as §1
Sequence of ETV1 (P50549 whole entry): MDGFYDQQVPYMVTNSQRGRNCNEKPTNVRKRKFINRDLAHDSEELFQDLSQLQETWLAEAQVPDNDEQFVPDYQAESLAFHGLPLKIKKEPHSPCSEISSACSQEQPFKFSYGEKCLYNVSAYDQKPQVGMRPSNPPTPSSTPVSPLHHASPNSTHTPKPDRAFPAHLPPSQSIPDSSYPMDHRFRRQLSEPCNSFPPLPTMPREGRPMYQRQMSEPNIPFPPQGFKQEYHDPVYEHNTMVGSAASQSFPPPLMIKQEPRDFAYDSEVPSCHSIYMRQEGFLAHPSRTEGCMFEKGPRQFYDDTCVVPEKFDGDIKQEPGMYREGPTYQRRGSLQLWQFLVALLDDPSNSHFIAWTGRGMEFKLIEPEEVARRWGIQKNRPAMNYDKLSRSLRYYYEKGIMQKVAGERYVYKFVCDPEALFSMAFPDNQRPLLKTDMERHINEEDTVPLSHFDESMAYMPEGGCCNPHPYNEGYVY
The target in a further experiment is T6, ERF (Homo sapiens, UniProt P50548 1-548).
T6 sequence: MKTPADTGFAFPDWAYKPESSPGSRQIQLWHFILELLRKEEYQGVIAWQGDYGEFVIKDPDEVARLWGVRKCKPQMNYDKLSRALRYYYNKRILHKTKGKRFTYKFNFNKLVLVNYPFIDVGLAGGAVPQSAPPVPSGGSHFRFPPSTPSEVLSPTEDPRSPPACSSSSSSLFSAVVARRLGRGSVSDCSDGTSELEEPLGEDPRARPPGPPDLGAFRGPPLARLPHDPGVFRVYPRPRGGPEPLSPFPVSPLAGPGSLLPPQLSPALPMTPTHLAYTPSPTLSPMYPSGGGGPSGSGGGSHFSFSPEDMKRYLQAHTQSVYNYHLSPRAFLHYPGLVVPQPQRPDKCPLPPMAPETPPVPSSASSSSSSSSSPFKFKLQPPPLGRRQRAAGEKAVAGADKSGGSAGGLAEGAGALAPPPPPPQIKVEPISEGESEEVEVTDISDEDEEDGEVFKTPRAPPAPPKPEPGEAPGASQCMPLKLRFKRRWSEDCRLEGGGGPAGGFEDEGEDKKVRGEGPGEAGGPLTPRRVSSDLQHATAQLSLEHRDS
As to conditions: protein: recombinant; tags: N-terminal GST; dsDNA, one strand shown. Put shortly:
as §1

A further experiment deals with T7, ETV3L (Homo sapiens, UniProt Q6ZN32 1-361).
T7 sequence: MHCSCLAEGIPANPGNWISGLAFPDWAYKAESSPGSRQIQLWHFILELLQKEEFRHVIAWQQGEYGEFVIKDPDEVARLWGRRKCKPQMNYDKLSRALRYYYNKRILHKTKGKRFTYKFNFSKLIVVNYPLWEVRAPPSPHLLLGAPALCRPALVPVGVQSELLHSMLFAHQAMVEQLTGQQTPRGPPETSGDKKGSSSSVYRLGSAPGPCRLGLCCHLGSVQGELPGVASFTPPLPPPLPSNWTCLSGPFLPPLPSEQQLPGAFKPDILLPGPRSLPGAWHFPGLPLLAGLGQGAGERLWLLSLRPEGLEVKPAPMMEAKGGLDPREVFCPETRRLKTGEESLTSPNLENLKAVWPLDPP
As to conditions: protein: recombinant; tags: N-terminal GST; dsDNA, one strand shown. Put shortly:
as §1

The target in the next experiment is T8, ETS2 (Homo sapiens, UniProt P15036 1-469).
T8 sequence: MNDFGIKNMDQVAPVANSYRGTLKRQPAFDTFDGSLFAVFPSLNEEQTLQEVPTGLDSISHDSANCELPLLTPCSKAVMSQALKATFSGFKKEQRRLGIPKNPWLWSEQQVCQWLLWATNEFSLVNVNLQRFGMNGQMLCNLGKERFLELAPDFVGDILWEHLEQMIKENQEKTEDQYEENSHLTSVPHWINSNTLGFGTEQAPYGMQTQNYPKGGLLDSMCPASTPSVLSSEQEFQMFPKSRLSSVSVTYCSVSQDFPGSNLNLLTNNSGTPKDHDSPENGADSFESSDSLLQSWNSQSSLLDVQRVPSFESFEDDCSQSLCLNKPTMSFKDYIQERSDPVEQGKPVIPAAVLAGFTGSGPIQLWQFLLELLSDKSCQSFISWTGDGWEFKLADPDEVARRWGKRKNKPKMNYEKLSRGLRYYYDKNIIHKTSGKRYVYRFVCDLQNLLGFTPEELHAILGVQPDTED
To be noted: protein: recombinant; tags: N-terminal GST; dsDNA, one strand shown. The method in brief:
as §1

The target of a further experiment is T9, SPDEF (Homo sapiens, UniProt O95238 1-335).
T9 sequence: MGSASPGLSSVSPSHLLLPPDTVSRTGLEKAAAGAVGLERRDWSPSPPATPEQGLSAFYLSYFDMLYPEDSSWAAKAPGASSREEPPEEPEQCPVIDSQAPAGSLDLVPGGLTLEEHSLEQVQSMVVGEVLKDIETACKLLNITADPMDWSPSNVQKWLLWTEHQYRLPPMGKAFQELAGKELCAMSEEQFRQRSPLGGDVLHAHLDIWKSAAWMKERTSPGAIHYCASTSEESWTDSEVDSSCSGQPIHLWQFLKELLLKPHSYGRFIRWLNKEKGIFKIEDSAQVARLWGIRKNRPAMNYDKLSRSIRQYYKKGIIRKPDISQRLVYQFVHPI
To be noted: protein: recombinant; tags: N-terminal GST; dsDNA, one strand shown. Put shortly:
as §1

Another experiment concerns the target T10, ETV7 (Homo sapiens, UniProt Q9Y603 1-341).
T10 sequence: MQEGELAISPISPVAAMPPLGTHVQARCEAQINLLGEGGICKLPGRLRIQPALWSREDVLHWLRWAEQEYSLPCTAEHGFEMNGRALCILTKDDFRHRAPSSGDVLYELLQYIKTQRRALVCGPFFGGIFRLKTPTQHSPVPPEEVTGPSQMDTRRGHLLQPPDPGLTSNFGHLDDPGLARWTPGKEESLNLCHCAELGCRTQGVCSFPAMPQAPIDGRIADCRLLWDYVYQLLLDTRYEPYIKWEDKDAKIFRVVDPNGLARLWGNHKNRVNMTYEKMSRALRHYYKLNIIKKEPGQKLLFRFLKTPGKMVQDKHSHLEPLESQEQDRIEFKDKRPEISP
To be noted: protein: recombinant; tags: N-terminal GST; dsDNA, one strand shown. Put shortly: as §1

The target of a further experiment is T11, ELF5 (Homo sapiens, UniProt Q9UKW6-2 1-255).
T11 sequence: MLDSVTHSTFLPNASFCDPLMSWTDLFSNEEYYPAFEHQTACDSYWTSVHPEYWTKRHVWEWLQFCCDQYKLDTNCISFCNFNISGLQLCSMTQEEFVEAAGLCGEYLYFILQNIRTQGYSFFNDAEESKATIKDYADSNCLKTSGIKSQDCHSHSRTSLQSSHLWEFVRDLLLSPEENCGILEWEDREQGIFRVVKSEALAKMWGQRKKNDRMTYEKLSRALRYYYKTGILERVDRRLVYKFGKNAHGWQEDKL
As to conditions: protein: recombinant; tags: N-terminal GST; dsDNA, one strand shown. Put shortly: as §1

The next experiment addresses T12, ETV3 (Homo sapiens, UniProt P41162-2 1-143).
T12 sequence: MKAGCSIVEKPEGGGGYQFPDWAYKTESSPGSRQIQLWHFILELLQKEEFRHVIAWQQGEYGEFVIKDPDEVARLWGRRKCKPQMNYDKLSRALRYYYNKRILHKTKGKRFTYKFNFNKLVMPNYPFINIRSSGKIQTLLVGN
To be noted: protein: recombinant; tags: N-terminal GST; dsDNA, one strand shown. Put shortly:
as §1

The next experiment addresses ETV6 (Homo sapiens, UniProt P41212 1-452). To be noted: protein: recombinant; tags: N-terminal GST; dsDNA, one strand shown. The method in brief: as §1

Sequence of ETV5 (P41161 whole entry): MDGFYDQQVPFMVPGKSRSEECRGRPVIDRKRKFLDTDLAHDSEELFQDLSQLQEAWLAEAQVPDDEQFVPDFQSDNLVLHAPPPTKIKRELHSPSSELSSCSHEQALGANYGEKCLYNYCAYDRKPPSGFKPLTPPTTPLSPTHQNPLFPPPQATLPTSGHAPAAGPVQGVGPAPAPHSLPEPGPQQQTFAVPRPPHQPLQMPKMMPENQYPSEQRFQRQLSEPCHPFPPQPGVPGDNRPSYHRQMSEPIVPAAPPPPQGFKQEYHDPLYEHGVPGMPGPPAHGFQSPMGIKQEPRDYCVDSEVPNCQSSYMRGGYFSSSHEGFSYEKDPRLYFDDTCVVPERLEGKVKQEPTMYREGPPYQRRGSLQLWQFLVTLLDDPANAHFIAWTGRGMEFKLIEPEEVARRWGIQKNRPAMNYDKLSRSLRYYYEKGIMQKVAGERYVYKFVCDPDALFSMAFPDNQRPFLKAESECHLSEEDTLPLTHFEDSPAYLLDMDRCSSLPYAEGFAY
Sequence of ETV6 (P41212 whole entry): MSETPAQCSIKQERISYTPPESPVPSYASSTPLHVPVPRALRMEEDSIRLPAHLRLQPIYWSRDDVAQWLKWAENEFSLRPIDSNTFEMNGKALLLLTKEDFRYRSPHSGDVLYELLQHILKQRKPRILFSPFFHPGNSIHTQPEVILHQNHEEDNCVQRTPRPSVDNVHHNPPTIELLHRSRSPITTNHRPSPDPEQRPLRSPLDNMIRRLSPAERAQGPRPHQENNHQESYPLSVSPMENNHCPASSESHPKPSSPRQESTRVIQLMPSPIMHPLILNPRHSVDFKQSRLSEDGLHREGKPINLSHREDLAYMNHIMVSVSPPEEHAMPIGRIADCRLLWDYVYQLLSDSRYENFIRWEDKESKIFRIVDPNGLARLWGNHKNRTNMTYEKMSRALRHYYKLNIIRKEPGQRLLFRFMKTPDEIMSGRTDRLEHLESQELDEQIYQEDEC
Sequence of CRX (O43186 whole entry): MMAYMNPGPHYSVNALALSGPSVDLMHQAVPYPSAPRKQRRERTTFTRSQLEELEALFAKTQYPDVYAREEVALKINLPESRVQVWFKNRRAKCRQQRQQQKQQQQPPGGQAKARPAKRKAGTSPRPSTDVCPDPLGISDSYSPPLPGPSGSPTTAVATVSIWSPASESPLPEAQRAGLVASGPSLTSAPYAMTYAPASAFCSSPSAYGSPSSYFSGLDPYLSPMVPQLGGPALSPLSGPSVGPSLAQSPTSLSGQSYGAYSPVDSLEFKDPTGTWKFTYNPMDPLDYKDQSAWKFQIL

Regarding TGGCTA, the binding signal with FEV was 1.22 fold enrichment (6-mer frequency, TF over GST control); with ETV5 it was 1.2 fold enrichment (6-mer frequency, TF over GST control); with HSF1, 1.25 fold enrichment (6-mer frequency, TF over GST control); in the experiment with SPIC, 1.25 fold enrichment (6-mer frequency, TF over GST control); in the experiment with ELF4 it was 1.19 fold enrichment (6-mer frequency, TF over GST control); in the experiment with ELK4 it was 1.47 fold enrichment (6-mer frequency, TF over GST control). For the same sequence, the binding signal in the experiment with ETV2 is 1.23 fold enrichment (6-mer frequency, TF over GST control); in the experiment with ELF3, 1.27 fold enrichment (6-mer frequency, TF over GST control); with CRX it was 1.35 fold enrichment (6-mer frequency, TF over GST control); with ETV1, 1.16 fold enrichment (6-mer frequency, TF over GST control); in the experiment with ERF, 1.33 fold enrichment (6-mer frequency, TF over GST control); in the experiment with ETV3L it was 1.21 fold enrichment (6-mer frequency, TF over GST control). The binding signal with ETS2 is 1.16 fold enrichment (6-mer frequency, TF over GST control); with SPDEF, 1.28 fold enrichment (6-mer frequency, TF over GST control); with ETV7, 1.29 fold enrichment (6-mer frequency, TF over GST control); with ELF5 it was 1.14 fold enrichment (6-mer frequency, TF over GST control); in the experiment with ETV3, 1.18 fold enrichment (6-mer frequency, TF over GST control); with ETV6, 1.28 fold enrichment (6-mer frequency, TF over GST control).
